# Screening results: PubChem, National Center for Advancing Translational Sciences (NCATS)
# Hits are enriched below; roughly 11% of the tested compounds scored in any of these assays.
# Pf growth 48h: P. falciparum growth inhibition at 48 hours (one generation); 310,000 tested, 5.9% active; P. falciparum luciferase growth in erythrocytes, 48 h; AID 504832; Potency, µM (series often up to 28.7 µM), for the others: top-dose activity change, negative = inhibition, actives largely listed as inhibitors; further: on the % scale 0 is the no-effect control and ±100 the full control effect
#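 A one-generation exposure of luciferase-tagged malaria parasites in RPMI 1640/Albumax erythrocyte culture, 37 C and 5% CO2. Inhibition is inferred from decreased luminescence after adding detection reagent.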
# Pf growth 96h: P. falciparum growth inhibition at 96 hours; P. falciparum luciferase reporter growth, 96 h; Potency, µM (highest dose often 28.7 µM), without a hit: at the highest dose activity change, negative = inhibition, hits mostly inhibitors; 320,000 tested, 6.9% active; AID 504834; further: on the % scale 0 is the no-effect control and ±100 the full control effect
#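 Parasite growth measured via integrated firefly luciferase reporter in P. falciparum. Infected erythrocytes at 2% hematocrit, 0.05% parasitemia final were treated 96 hours at 37 C under 5% CO2, and luminescence was read.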
# Sm TGR inh: blocks Schistosoma mansoni thioredoxin glutathione reductase; purified TGR, DTNB reduction, TNB absorbance 405 nm; Potency, µM (highest dose often 114 µM), for the others: top-dose activity change, negative = inhibition, hits mostly inhibitors; 360,000 tested, 3% active; AID 485364; further: on the % scale 0 is the no-effect control and ±100 the full control effect; nearly all actives have a fitted effect of over 60% in size
#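 Kinetic colorimetric format: TGR-catalysed, NADPH-driven DTNB reduction monitored via TNB absorbance. Enzyme dispensed at 20 nM; compound exposure 15 min at room temperature before reaction start.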
# NS1 function inh: blocks influenza NS1 protein function; Potency, µM (highest dose often 46.1 µM), inactives show at the top dose activity, positive = more growth; 270,000 tested, 0.4% active; AID 2326; calls by dose curve; further: actives are rising curves; nearly all actives have a fitted effect of over 50% in size
#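 Read-out: OD600 growth recovery of NS1-expressing budding yeast. Cells grown overnight at 30C in -URA glucose medium, washed, resuspended and diluted 1:100 in 2% galactose assay medium, pH 6.0. Same strain lacking NS1 served as positive control.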
# AMA1 RON2 block: disrupts binding of P. falciparum AMA1 to RON2; AlphaScreen AMA1-biotinylated RON2 peptide binding; Potency, µM (top dose mostly 58.2 µM), for inactives: at the highest dose activity change, negative = inhibition, usual class: inhibitors; 360,000 tested, 0.2% active;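 further: 0% = vehicle wells and -100% = peptide control; nearly all actives have a fitted effect of over 45% in size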
#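 AMA1 (3D7) with his tag at 25 nM final met compounds first, then biotinylated RON2 peptide at 25 nM; detection used donor plus acceptor beads, 10 µg/mL apiece, read by AlphaScreen after 30 min at room temperature.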
# Active calls of the source: *; ? = inconclusive; nt = not tested or not shown; [ ] = remark or other dose. Unless noted, the call rests on the fitted dose curve; in most records, active means well fitted curve in the direction sought with a large enough effect; inconclusive means small, poorly fitted or top-dose-only effect, or another doubt; inactive means no such curve, though single readings can be large; an effect the other way counts as inactive or inconclusive. Potency means the concentration at half of the fitted maximal effect.
SMILES,Pf growth 48h,Pf growth 96h,Sm TGR inh,NS1 function inh,AMA1 RON2 block
O=S(=O)(NCCNC/C=C/c1ccc(Br)cc1)c1cccc2cnccc12,nt,nt,nt,-11%,nt
CCCCOc1ccc(/C=C/C(=O)NCCc2nc3ccccc3[nH]2)cc1,?,12µM*,-20%,4%,4%
O=C(NC1CCN(Cc2ccccc2)CC1)c1cn(-c2ccccc2)nc1-c1cccnc1,3.7µM*,2.3µM*,1%,nt,6%
O=C(O)CCc1nc(-c2ccccc2)c(-c2ccccc2)o1,-2%,10%,3%,-14%,nt
O=[N+]([O-])c1ccc(OCn2cncn2)cc1,-6%,71%,-2%,nt,-3%
COc1cc2ccccc2cc1C(=O)N1CCCC1,107%,-14%,4%,-6%,-3%
O=C(NNC(=S)NCc1ccco1)c1ccc(Cl)s1,43%,?,-34%,-2%,91%
CCc1cccc2c(C(=O)COC(=O)c3c(C)noc3C)c[nH]c12,25%,57%,5%,-7%,0%
CCCCC(Sc1nc(C)c(Cc2ccccc2)c(=O)[nH]1)C(=O)O (stereo not given),?,?,7%,?,0%
COc1ccc2[nH]cc(C(=O)CNc3nc(C)cs3)c2c1,1.7µM*,36%,4%,-14%,-1%
COc1ccc(C(=O)Nc2ccncc2)cc1[N+](=O)[O-],8.3µM*,41%,2%,25%,7%
COc1ccc(C(=O)Nc2nnc(Cc3ccc(OC)c(OC)c3)s2)c(OC)c1,2.3µM*,151%,-19%,-8%,-9%
CCNC1=C(Cl)C(=O)c2ccccc2C1=O,nt,-5%,1%,?,-21%
O=C(CCC1CCCCC1=O)c1ccccc1 (stereo not given),56%,?,7%,5%,-5%
Cc1ccc2c(Cl)cc(Cl)c(OCC(=O)N3CCCC3)c2n1,10%,28%,40µM*,nt,14%
CCn1cc(C(=O)NCC(C)C)c(=O)c2cc(F)c(N3CCN(C(=O)c4ccco4)CC3)cc21,4.1µM*,22%,1%,3%,0%
Cc1ccc2nc(NC(=O)c3ccc(NS(=O)(=O)c4cccs4)cc3)sc2c1,?,0.47µM*,0%,-13%,-1%
Cc1ccc(S(=O)(=O)N2CCN(S(C)(=O)=O)C2)cc1,7%,13µM*,15%,4%,19%
CC(C(=O)OCC(=O)N1CCCCC1)N1C(=O)c2ccccc2C1=O (stereo not given),nt,nt,nt,nt,-12%
Cc1ccc(NC(=O)CCc2nc3ccccc3c(=O)[nH]2)cc1S(=O)(=O)N1CCOCC1,?,4.1µM*,6%,nt,-8%
CSc1nnc(-c2sc3cc(C(F)(F)F)cnc3c2-c2ccccc2)n1C,nt,6.6µM*,-10%,0%,24%
COc1ccc(CCNC(=O)C(=O)NCCC2CCCCN2S(=O)(=O)c2cccs2)cc1 (stereo not given),?,7.4µM*,-1%,nt,9%
CCC(c1nnnn1C1CCCC1)N1CCN(c2ccccc2)CC1 (stereo not given),-9%,-5%,-2%,-11%,-1%
COc1ccc2c(c1OC)C(=O)N1C(C(=O)O)Cc3c([nH]c4ccccc34)C21 (stereo not given),nt,nt,-16%[11.4 µM],2%,1%
COc1cccc(F)c1C(C[N+](=O)[O-])c1c(N)n(C)c(=O)n(C)c1=O (stereo not given),?,13µM*,-12%,-88%,-2%
SMILES,Pf growth 48h,Pf growth 96h,Sm TGR inh,NS1 function inh,AMA1 RON2 block
Cc1oc(-c2ccccc2F)nc1CS(=O)(=O)CC(=O)NCCCN1CCc2ccccc2C1,?,8.3µM*,-10%,14%,-9%
COc1ccc(NC(=O)CN(C)C(=O)c2c(C)nn(Cc3ccccc3)c2C)cc1,-1%,18%,-33%,nt,14%
Cc1ccc(S(=O)(=O)n2cc(C=O)c3ccccc32)cc1,5%,9%,0%,-4%,0%
CC(C)CN1C(=O)NC(NC(=O)c2ccco2)(C(F)(F)F)C1=O (stereo not given),-26%,?,-18%,8%,9%
CN(C)C1=NC[C@H](Cc2ccccc2)N1CC1CCCC1,?,?,-7%,nt,23%
NS(=O)(=O)c1ccc(-c2ccc(C=NC3CCS(=O)(=O)C3)o2)cc1 (stereo not given),5%,?,71µM*,8%,-1%
CCc1ccccc1NC(=O)CCNC(=O)Cn1ccc2ccccc2c1=O,26%,?,-9%,9%,-2%
